Results taken from PubChem BioAssay (NCATS).
Several values for one entry are separate records, joined by “and”; a condition that tells them apart may be missing. Equal entries are not always repeated. Records with an inconclusive call do not appear. Values without a mark were called inactive. Activity calls are given as the source filed them. Calls follow the shape of the dose curve; as a rule, active = well fitted inhibition curve with a large enough effect; inconclusive = small, poorly fitted or top-dose-only effect; inactive = no such curve, though single readings can be large or run the other way.

Assay: Primary qHTS for inhibitors of nuclear receptor binding SET domain protein 2 (NSD2) in an RCH-ACV wild type WT cells (2C) (AID 1645877); also: nearly all actives have a fitted effect of over 70% in size
Conditions: RCH-ACV (leukaemia line) NSD2 WT (2C) viability, CellTiter-Glo, 72 h; series mostly up to 44.9 µM; activity change, negative = cell killing: at the top concentration
% is scaled to controls: 0 for no effect and ±100 for the full control effect; potency is read from the fitted curve at half-maximal effect.

| Structure (SMILES) | Potency | activity change, negative = cell killing | outcome |
| --- | --- | --- | --- |
| CN(C)CC/C=C1/c2ccccc2COc2ccc(CC(=O)O)cc21 | inactive |  |  |
| NCCCC[C@H](N[C@@H](CCc1ccccc1)C(=O)O)C(=O)N1CCC[C@H]1C(=O)O |  | 4.34% |  |
| CCCCS(=O)(=O)N[C@@H](Cc1ccc(OCCCCC2CCNCC2)cc1)C(=O)O | inactive |  |  |
| OCc1ccccc1O |  | -0.936% |  |
| CNC(=O)CN(CCN(CCN(CC(=O)[O-])CC(=O)NC)CC(=O)[O-])CC(=O)[O-].O.[Gd+3] |  |  | inactive |
| O=c1[nH]c(=O)n([C@H]2CCCO2)cc1F |  | -4.02% |  |
| CCOC(=O)c1cccc(N)c1 |  | 0.49% |  |
| CN(C)CCOc1ccccc1Cc1ccccc1 |  | 2.85% |  |
| C#C[C@]1(O)CC[C@H]2[C@@H]3CCC4=CC(=O)CC[C@@H]4[C@H]3CC[C@@]21C | 26.6 µM (active) |  |  |
| O=C1[C@H]2CCCC[C@H]2C(=O)N1CCCCN1CCN(c2nsc3ccccc23)CC1 | 23.7 µM (active) |  |  |
| O=c1ccc2ccccc2o1 |  | 7.2% |  |
| NCCC(O)(P(=O)(O)O)P(=O)(O)O |  |  | inactive |
| NC(CO)(CO)CO |  | 2.89% |  |
| CC(C)(CO)[C@@H](O)C(=O)NCCCO |  | 2.56% |  |
| CC1(C)O[C@@H]2C[C@H]3[C@@H]4CCC5=CC(=O)CC[C@]5(C)[C@@]4(F)[C@@H](O)C[C@]3(C)[C@]2(C(=O)CCl)O1 |  | -72.8% |  |
| COc1cc(OC)cc(OC)c1 |  |  | inactive |
| CCCCCCCCCCCCCCNCCO | 7.5 µM (active) |  |  |
| CCN1CCCC1=O |  |  | inactive |
| NC(CS)C(=O)O (stereo not drawn) |  |  | inactive |
| CN(C)CCCOc1nn(Cc2ccccc2)c2ccccc12 | 10.6 µM (active) and 14.5 µM (active) |  |  |
| CC[C@@H](CO)NCCN[C@@H](CC)CO |  | -0.951% |  |
| C[C@H](O)C(=O)Nc1c(I)c(C(=O)NC(CO)CO)c(I)c(C(=O)NC(CO)CO)c1I |  | 4% |  |
| C[C@H]1[C@H](NC(=O)/C(=N/OC(C)(C)C(=O)O)c2csc(N)n2)C(=O)N1S(=O)(=O)O (stereo in doubt) |  |  | inactive |
| NC[C@H]1O[C@H](O[C@H]2[C@H](O)[C@@H](O[C@H]3O[C@H](CO)[C@@H](O)[C@H](N)[C@H]3O)[C@H](N)C[C@@H]2N)[C@H](N)[C@@H](O)[C@@H]1O |  | 2.15% [at 17.3 µM] |  |
| Nc1ccc(/C=C/c2ccc(N)cc2S(=O)(=O)O)c(S(=O)(=O)O)c1 |  |  | inactive [at 0.588 µM] |
| CN1CCN(C(c2ccccc2)c2ccccc2)CC1 | inactive |  |  |
| NC(=O)CC[C@@H]1NC(=O)[C@H](Cc2ccccc2)NC(=O)[C@H](Cc2ccc(O)cc2)NC(=O)CCSSC[C@@H](C(=O)N2CCC[C@H]2C(=O)N[C@@H](CCCN=C(N)N)C(=O)NCC(N)=O)NC(=O)[C@H](CC(N)=O)NC1=O |  |  | inactive |
| OC(CCN1CCCCC1)(c1ccccc1)c1ccccc1 |  | -10.5% |  |
